{"source": "PubChem BioAssay AID488789", "about": "(Broad Institute, 2010)", "note": "Results with a measured potency or affinity are listed apart. Inconclusive results are not listed. Active and inactive are the calls of the source.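 The calls were made as follows: active = samples whose fitted half-maximal inhibition concentration is no more than ten times the top valid dose tested; inconclusive = flat response between -70 and -30, or invalid curve fit; inactive = flat within 30 of zero, potency above limit, or signal rising.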", "data": [{"target": "Trypsin (Sus scrofa) (UniProt P00761)", "sequence (P00761 whole entry, looked up)": "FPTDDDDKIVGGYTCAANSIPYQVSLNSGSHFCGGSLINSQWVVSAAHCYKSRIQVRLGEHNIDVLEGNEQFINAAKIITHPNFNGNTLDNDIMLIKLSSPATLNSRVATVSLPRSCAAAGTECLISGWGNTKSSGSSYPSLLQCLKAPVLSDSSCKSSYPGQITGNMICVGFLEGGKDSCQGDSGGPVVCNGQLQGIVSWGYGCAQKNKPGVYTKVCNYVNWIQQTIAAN", "experiment": "porcine trypsin inhibitors, dose response, selectivity assay for Rce1 protease inhibitor project, biochemical, quenched peptide fluorescence, cherry-pick (AID 488789);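 also: more negative means stronger trypsin inhibition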", "conditions": "quenched peptide cleavage fluorescence; series mostly up to 10 µM", "values": [{"smiles": "OC1CCN(C(c2ccc3ncccc3c2)c2nnnn2C2CCCCC2)CC1", "note": "(configuration not stated)", "outcome": "inactive"}, {"smiles": "COc1ccc(N2CCN(C(=O)c3cc(-c4cccs4)nc4ccccc34)CC2)cc1", "outcome": "inactive"}, {"smiles": "CCOc1ccc(NC(=O)CCSc2ccc(C)cc2)cc1", "outcome": "inactive"}, {"smiles": "O=C(Nc1ccccc1N1CCOCC1)C1CCN(S(=O)(=O)c2ccc(F)cc2)CC1", "outcome": "inactive"}, {"smiles": "CCC(=O)Nc1cccc(NC(=S)NC(=O)c2cccs2)c1", "outcome": "inactive"}, {"smiles": "O=[N+]([O-])c1ccc(-c2cnc(SC(c3ccccc3)c3ccccc3)[nH]2)cc1", "outcome": "inactive"}, {"smiles": "C[n+]1c2n(c3ccccc31)N=C(c1cc(C(C)(C)C)c(O)c(C(C)(C)C)c1)CS2", "outcome": "inactive"}, {"smiles": "CC(=O)NN1C(=O)c2ccccc2NC1c1ccccc1", "note": "(configuration not stated)", "outcome": "inactive"}, {"smiles": "CCN(Cc1ccccc1)S(=O)(=O)c1ccc(C(=O)N(CCCN(C)C)c2nc3cc(C)cc(C)c3s2)cc1", "outcome": "inactive"}, {"smiles": "Cc1cc(C)c2cc(C#N)c(NCCCNC(=O)CCC(=O)O)nc2c1", "outcome": "inactive"}, {"smiles": "Cc1c(Cl)c([N+](=O)[O-])nn1CC(=O)N1CCCc2ccccc21", "outcome": "inactive"}, {"smiles": "CS(=O)(=O)Cc1ccc(C(=O)N(CCc2ccccc2)Cc2ccccc2)cc1", "outcome": "inactive"}, {"smiles": "CCN(CC)CCN(C(=O)c1cc2ccccc2cc1OC)c1nc2ccc(F)cc2s1", "outcome": "inactive"}, {"smiles": "CCCn1c(O)c(N=NC(=O)CNC(=O)Cc2ccc(OC)cc2)c2ccccc21", "outcome": "inactive"}, {"smiles": "CCSCCOC(=O)C1=C(C)NC(=O)NC1c1ccccc1", "note": "(configuration not stated)", "outcome": "inactive"}, {"smiles": "CCC(C)(C)c1ccc(OCCCC[n+]2cccc(C)c2)c(C(C)(C)CC)c1", "outcome": "inactive"}, {"smiles": "c1coc(-c2ccnc3ncnn23)c1", "outcome": "inactive"}]}]}
